For 69 molecules, activity score results are on record in PubChem BioAssay AID1814 (Broad Institute, 2009).

Among all 300,000 compounds or so, about 22,000 (7.3%) were called active. About 2% were inconclusive and are not listed. Many of the other results were omitted from the sample, so actives are more common in it than they were. Unmarked numbers belong to inactive results. Rule as the data show it: active = activity score below about -60%; inconclusive = mostly about -28% to -61%; inactive = positive scores.

The nature of this assay: Activators working through SNCA 5'UTR binding (MLPCN) (AID 1814). The note with it: alpha-synuclein 5'UTR reporter, activators screen; hits give low values; tested at 7.5 µM.
With `O=C(Nc1ccccc1F)c1ccc2c(c1)OCO2`, the activity score was -199% (active).

For `O=C(CNC(=O)c1ccc(F)cc1)c1ccccc1`, the activity score is -128% (active).

For the molecule `Cc1cc(Br)ccc1NC(=S)NC1CCCC1`, the activity score is -66.7% (active).

On to `CCOC(=O)c1cnc2[nH]c3ccccc3n2c1=O`, for which the activity score is -85.9% (active).

For the molecule `Cc1cccc(C(=O)NC(=S)N(C)C2CCCCC2)c1`, the activity score is -74.3% (active).

With `CC(C)n1c(O)c(N=Nc2ccccn2)c2ccccc21`, the activity score is -76.9% (active).

Turning to `CCC(=O)Oc1cccc(C(=O)Nc2ccc(-c3nnc(-c4ccco4)o3)cc2)c1`, the activity score is -227% (active).

For the molecule `NC(=O)Nc1ccccc1C(=O)NCCc1ccccc1`, the activity score was -90.2% (active).

In the case of `S=C(NCCC1=CCCCC1)Nc1ccccc1`, the activity score is -122% (active).

Turning to `COc1ccccc1-c1nnc(-c2ccc(F)cc2)o1`, the activity score was -122% (active).

Regarding `O=C(/C=C/c1ccco1)Nc1cccc(-c2nc3ccccc3[nH]2)c1`, the activity score was -143% (active).

Turning to `COC(=O)CCNc1ccc2c(c1)OCCO2`, the activity score was -62.2% (active).

Consider `O=C(CSc1nnnn1C1CCCC1)N1CCCCC1`, for which the activity score was -88% (active).

For `CCn1c(/C=C/c2ccc([N+](=O)[O-])o2)nc2ccccc2c1=O`, the activity score is -353% (active).

Turning to `Cc1ccc(S(=O)(=O)NC(=O)Nc2nc(-c3ccc(F)c(F)c3)cs2)cc1`, the activity score is -61.5% (active).

For the molecule `Cc1cc(-c2n[nH]c(=S)n2/N=C/C(Br)=C/c2ccccc2)n[nH]1`, the activity score is -235% (active).

As for `COc1ccc(-c2cc(C(=O)NC(Cc3c[nH]c4ccccc34)C(=O)O)c(C)o2)cc1OC` (centres undefined), the activity score was -104% (active).

On to `COc1ccc2[nH]c(C(=O)Nc3ccccc3Cl)cc2c1`, for which the activity score was -132% (active).

As for `C=CCn1c(SCC(N)=O)nnc1-c1cc2c(s1)CCC(CC)C2` (centres undefined), the activity score was -137% (active).

In the case of `CCCCOc1ccc(-c2nnc(-c3ccco3)o2)cc1`, the activity score was 60.2%.

Take `CCNC(=O)N1CCCC(C(=O)c2ccc(-c3ccccc3)cc2)C1` (centres undefined): the activity score was -101% (active).

Regarding `NC(=O)c1sc2nc3c(c(-c4ccccc4)c2c1N)CCC3`, the activity score is 56.2%.

Take `COC(=O)c1ccc(-n2cnc3ccccc32)nc1`: the activity score is -117% (active).

As for `COc1ccc(C(=O)NC(=S)NC2CCCCC2)cc1`, the activity score is -137% (active).

Consider `C1=C(CCNc2ncnc3c2cnn3-c2ccccc2)CCCC1`, for which the activity score is -141% (active).

For the molecule `O=C(Nc1cccc(-c2nc3ncccc3o2)c1)c1ccco1`, the activity score is -72.9% (active).

Consider `COc1cccc(/C(C)=N/Nc2ncc(Cl)cc2Cl)c1`, for which the activity score is -119% (active).

In the case of `Cc1ccc(O)c(NC(=O)c2cc(-c3ccco3)on2)c1`, the activity score is -184% (active).

`CC1(C)C=Cc2c(ccc3c2OC[C@@H](c2ccc(O)cc2O)C3)O1`: the activity score is -154% (active).

For the molecule `O=C(Nn1cnc2ccccc2c1=O)c1ccc(F)cc1Cl`, the activity score was -87.1% (active).

For `CCCCNc1ccc(C(=O)Nc2cccc(C)n2)cc1[N+](=O)[O-]`, the activity score was -102% (active).

Turning to `COC(=O)c1c(NC(=O)c2cccs2)sc2c1CCCC2`, the activity score was -128% (active).

For the molecule `Cc1ccn(-c2cccc(-n3ccc(C)n3)n2)n1`, the activity score was -93% (active).

In the case of `O=S(=O)(c1ccc(F)cc1)n1ccc(-c2cnc(-c3ccccc3)s2)n1`, the activity score is -138% (active).

As for `CS(=O)(=O)N1CCc2cc(C(=O)Nc3ccccc3)ccc21`, the activity score was -104% (active).

Take `CCCc1cc(=O)[nH]c(SCC(=O)c2c(N)n(CC(C)C)c(=O)n(C)c2=O)n1`: the activity score is 88.3%.

`Nc1c(C(=O)NCc2ccccc2)sc2nc3c(cc12)C(=O)CCC3`: the activity score is -63.1% (active).

Consider `O=C(/C=C/Sc1ncn[nH]1)c1ccc(Cl)cc1`, for which the activity score is -73.9% (active).

Regarding `O=C(NCCCN1CCOCC1)c1cc(-c2ccccc2F)no1`, the activity score was -121% (active).

`CCOC(=O)N/N=C/c1cn(Cc2ccccc2Cl)c2ccccc12`: the activity score was 42.5%.

Turning to `CC(C)(C)c1ccc(Oc2ccc(N)cc2)cc1`, the activity score is 112%.

In the case of `COC(=O)/C(=C1\Oc2ccc(C(C)(C)C)cc2S1)C(F)(F)F`, the activity score is -189% (active).

Take `COc1ccc(C(=O)Nc2ccc(CN3CCOCC3)cc2)cc1`: the activity score is -86.6% (active).

Turning to `COc1ccccc1N1CCN(C(=O)CSc2ncnc3c2cnn3-c2ccc(C)c(C)c2)CC1`, the activity score was -144% (active).

Take `COc1cc(OC)c(C(=O)Nc2ccc(N(C)C)cc2)cc1OC`: the activity score was -129% (active).

`CC(C)C(=O)Nc1ccc2c(c1)oc1ccccc12`: the activity score was -225% (active).

For `CN(C)c1nc(=Nc2cccc(Cl)c2)ss1`, the activity score is -64.3% (active).

`O=C1N/C(=C/c2cccn2-c2ccccc2)C(=O)N1c1cccc(Cl)c1`: the activity score is -65.3% (active).

Regarding `Cc1csc(NC(=O)C2=COCCO2)n1`, the activity score was -132% (active).

For the molecule `O=C(Nc1cccc(-c2nc3ccccc3[nH]2)c1)c1ccc(C(=O)Nc2cccc(-c3nc4ccccc4[nH]3)c2)cc1`, the activity score is -70.2% (active).

As for `Cn1cc([N+](=O)[O-])c(C(=O)Nc2ccc3c(c2)OCCO3)n1`, the activity score was -65.9% (active).

As for `CCN1CCN(C(C(=O)NC2CCCC2)c2cc3c(cc2[N+](=O)[O-])OCO3)CC1` (centres undefined), the activity score is -63% (active).

With `Cn1c(=O)n(C)c2cc(C(=O)Nc3ccc(Br)cc3)ccc21`, the activity score is -80.7% (active).

On to `CCc1ccc(NC2Nc3cc(C)nn3S2)cc1` (centres undefined), for which the activity score was -79.3% (active).

Consider `O=C(Nc1ccc(O)cc1)c1ccc(NC(=O)c2ccco2)cc1`, for which the activity score was -72.7% (active).

Turning to `CCOc1ccc(Nc2oc(Cc3ccccc3)nc2C#N)cc1`, the activity score was -109% (active).

Consider `COc1ccc2oc(-c3cccc(NC(=O)CSc4ccc(Cl)cc4)c3)nc2c1`, for which the activity score was -97.9% (active).

As to `NNc1nc2c(Cl)cccc2s1`, the activity score is -119% (active).

With `O=C(Nc1ccc(N2CCOCC2)cc1)c1ccc2c(c1)OCO2`, the activity score is -121% (active).

Turning to `Cc1sc(NC(=O)c2ccc3ncsc3c2)c(C(N)=O)c1C`, the activity score was -130% (active).

As for `COc1ccc(/C=N/OCc2ccccc2C#N)c(OC)c1`, the activity score was -182% (active).

As for `Cc1cccc(C(=O)Nc2ccc(Oc3cnccn3)cc2)c1`, the activity score is -86.6% (active).

For the molecule `OCCCN1c2ccccc2Nc2nnc(-c3ccccc3)cc21`, the activity score is -189% (active).

For `Cc1ccc(NC(=O)OCc2cncs2)cc1`, the activity score is -112% (active).

Turning to `Cn1nc(C(F)(F)F)cc1-c1ccc(/C=C(\C#N)C(=O)c2cccc(C(F)(F)F)c2)s1`, the activity score is -76.5% (active).

In the case of `COc1ccc(C(=O)Nc2nncs2)c(OC)c1`, the activity score is -106% (active).

In the case of `COc1ccc2nc(SCc3ccccc3)nc(C)c2c1`, the activity score was -70.7% (active).

With `C/C(=N\NC(=O)c1ccc(C)cc1)C1C(=O)c2ccccc2C1=O`, the activity score was -78.5% (active).

`Cc1cc(SCC(=O)NCCN2C(=O)CSC2=O)nc2ccccc12`: the activity score is -74.6% (active).
